These results are taken from PubChem BioAssay (NCI).

Holding throughout (assay): NCI-60 one-dose screen, 48 h (100 = growth as untreated, 0 = no growth, -100 = all killed)
Conditions in all cases: 10 µM unless noted

Experiment [1] deals with RPMI-8226 leukemia.
Experiment [2] has as its system OVCAR-8 ovarian.
The test system of experiment [3] is OVCAR-5 ovarian.
In experiment [4] the test system is OVCAR-4 ovarian.
In experiment [5] the test system is SK-OV-3 ovarian.
Experiment [6] has as its system IGROV1 ovarian.
For experiment [7], the system named is OVCAR-3 ovarian.
For experiment [8], the system named is HS 578T breast.
Experiment [9] deals with NCI/ADR-RES ovarian.
Experiment [10] has as its system T-47D breast.
The subject of experiment [11] is BT-549 breast.
Experiment [12] has as its system MDA-MB-435 melanoma.
For experiment [13], the system named is SW-620 colon.
For experiment [14], the system named is MCF7 breast.
Experiment [15] relates to HCT-116 colon.
In experiment [16] the test system is HCC-2998 colon.
The subject of experiment [17] is KM12 colon.

Each structure is given as a SMILES string. “And” between values parts separate entries of the source, which are not always exact repeats. Equal values may be shown once. Compounds without any hit were thinned out: in the full panel of roughly 83,000, 20% have a hit.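 Values shown are percent growth following 48 h exposure of cells in 96-well plates to a single concentration of compound; below 10 was considered active.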 The source made the active and inactive calls.

As to `C/C(=C\c1ccccc1)C(O)C(=O)c1nc2ccc([N+](=O)[O-])cc2[nH]c1=O` (stereo unspecified), the growth in experiment [1] is 90.2% (inactive); in experiment [2], 96.6% (inactive); in experiment [3], 96% (inactive); in experiment [4], 114% (inactive); in experiment [5], 105% (inactive); in experiment [6], 102% (inactive). The growth was 113% (inactive) in [7]; 94.7% (inactive) in [8]; 87.7% (inactive) in [9]; 77.5% (inactive) in [10]; 78.9% (inactive) in experiment [11]; 99.5% (inactive) in [12]. The growth in experiment [13] was 104% (inactive); in experiment [14], 79.3% (inactive); in experiment [15], 91.4% (inactive); in [16], 106% (inactive); in experiment [17], 90.3% (inactive).

`O=C(/C=C/C=C/c1ccc2c(c1)OCO2)N1CCCCC1`: the growth in [1] was 102% (inactive) and 124% (inactive); in [2] it was 101% (inactive) and 97.4% (inactive); in experiment [3] it was 96.4% (inactive); in [4], 103% (inactive) and 96.8% (inactive); in experiment [5], 101% (inactive) and 102% (inactive); in [6], 105% (inactive) and 6.71% (active). The growth in experiment [7] was 121% (inactive) and 104% (inactive); in experiment [8] it was 104% (inactive) and 94.8% (inactive); in [9] it was 98% (inactive) and 106% (inactive); in experiment [10], 90.8% (inactive) and 103% (inactive); in [11] it was 108% (inactive); in experiment [12], 98.9% (inactive) and 104% (inactive). Moreover, the growth is 106% (inactive) and 101% (inactive) in experiment [13]; 101% (inactive) and 82.8% (inactive) in experiment [14]; 103% (inactive) and 98.1% (inactive) in experiment [15]; 102% (inactive) and 130% (inactive) in [16]; 98.2% (inactive) and 95% (inactive) in experiment [17].

On to `Nc1nc(N)c2cc(S(=O)(=O)c3ccccc3)ccc2n1`, for which the growth is 51% (inactive) and 54.5% (inactive) in experiment [1]; 38% (inactive) and 43.5% (inactive) in [2]; 39.2% (inactive) and 75.8% (inactive) in [3]; 54% (inactive) in experiment [4]; 62.1% (inactive) and 52.1% (inactive) in experiment [5]; 36.6% (inactive) and 58.6% (inactive) in [6]. Further, the growth is 53.9% (inactive) and 59.7% (inactive) in [7]; 65.8% (inactive) and 73.4% (inactive) in experiment [8]; 41.2% (inactive) and 50.2% (inactive) in [9]; 72.7% (inactive) and 59% (inactive) in experiment [10]; 81.4% (inactive) and 54.6% (inactive) in experiment [11]; 33.5% (inactive) and 31% (inactive) in [12]. The growth in [13] was 21.8% (inactive) and 25.3% (inactive); in [14] it was 40.2% (inactive) and 29.5% (inactive); in [15], 16.3% (inactive) and 13.4% (inactive); in [16] it was 30.6% (inactive); in [17], 32.5% (inactive) and 28.7% (inactive).

As to `CC(=O)Oc1ccc(C2(c3ccc(OC(C)=O)cc3)C(=O)Nc3ccccc32)cc1`, the growth is 108% (inactive) and 75.1% (inactive) in experiment [1]; 27.1% (inactive) and 25.5% (inactive) in [2]; 103% (inactive) and 89.5% (inactive) in experiment [3]; 6.67% (active) and -15.3% (active) in experiment [4]; 115% (inactive) and 114% (inactive) in experiment [5]; 65% (inactive) and 46.1% (inactive) in [6]. Besides, the growth in [7] is -1.41% (active) and -3.11% (active); in [8] it was -18.5% (active) and -15.5% (active); in experiment [9], 16.6% (inactive) and -4.21% (active); in experiment [10] it was -26.3% (active) and -22.5% (active); in [11], -33.3% (active) and -8.43% (active); in [12], 110% (inactive) and 126% (inactive). Moreover, the growth in experiment [13] is 98.2% (inactive) and 104% (inactive); in experiment [14], 9.09% (active) and 15.1% (inactive); in experiment [15], 84.9% (inactive) and 84.5% (inactive); in experiment [16] it was -3.15% (active) and 44.8% (inactive); in [17], 71.3% (inactive) and 61.9% (inactive).

Consider `CC1CCC(=O)N1c1ccc(N)cc1` (stereo unspecified), for which the growth in experiment [1] was 103% (inactive); in [2] it was 100% (inactive); in experiment [3], 99.9% (inactive); in [4] it was 107% (inactive); in experiment [5], 99.3% (inactive); in experiment [6], 101% (inactive). Further, the growth was 108% (inactive) in experiment [7]; 108% (inactive) in experiment [8]; 106% (inactive) in experiment [9]; 81.9% (inactive) in [10]; 99.9% (inactive) in experiment [11]; 109% (inactive) in experiment [12]. Besides, the growth is 97.6% (inactive) in experiment [14], 101% (inactive) in experiment [15], 98.8% (inactive) in [16] and 102% (inactive) in [17].

For `COC1C(OC(N)=O)C(O)C(Oc2ccc3c(O)c(NC(=O)c4ccc(O)c(CC=C(C)C)c4)c(=O)oc3c2C)OC1(C)C` (stereo unspecified), the growth was 103% (inactive) in experiment [2]; 86.8% (inactive) and 91.4% (inactive) in experiment [3]; 111% (inactive) and 98.9% (inactive) in experiment [4]; 112% (inactive) and 121% (inactive) in [5]; 137% (inactive) and 129% (inactive) in experiment [6]; 97.3% (inactive) and 90.6% (inactive) in experiment [7]. Moreover, the growth in experiment [8] is 89.4% (inactive) and 102% (inactive); in experiment [9], 106% (inactive) and 97.1% (inactive); in experiment [10] it was 106% (inactive) and 94.8% (inactive); in [11] it was 112% (inactive) and 97.8% (inactive); in experiment [12], 98.6% (inactive) and 98.8% (inactive); in [14], 96.8% (inactive) and 93.4% (inactive). The growth was 96.8% (inactive) and 101% (inactive) in experiment [15]; 107% (inactive) and 96.6% (inactive) in experiment [16]; 110% (inactive) and 101% (inactive) in [17].

As to `COCCNC(C)=O`, the growth in experiment [1] is 114% (inactive); in [2], 114% (inactive); in [3], 94.9% (inactive); in experiment [4] it was 104% (inactive); in [5], 102% (inactive); in [6] it was 106% (inactive). In addition, the growth is 113% (inactive) in [7]; 106% (inactive) in experiment [8]; 120% (inactive) in [9]; 89.5% (inactive) in [10]; 106% (inactive) in [11]; 105% (inactive) in experiment [12]. For the same compound, the growth was 94.1% (inactive) in experiment [14], 118% (inactive) in experiment [16] and 103% (inactive) in experiment [17].

As to `CN(C=O)c1ccccc1`, the growth in experiment [1] was 91% (inactive); in [2], 96.6% (inactive); in [3], 100% (inactive); in experiment [4], 85.3% (inactive); in experiment [5], 86.7% (inactive); in [6], 102% (inactive). Also, the growth in experiment [7] was 110% (inactive); in [8], 100% (inactive); in experiment [9] it was 97.4% (inactive); in experiment [10], 86.7% (inactive); in experiment [11], 93.1% (inactive); in experiment [12] it was 102% (inactive). Also, the growth in experiment [13] was 104% (inactive); in experiment [14] it was 87.4% (inactive); in [15], 89% (inactive); in experiment [16], 101% (inactive); in experiment [17] it was 110% (inactive).
